The experiment concerns PLK1. Further details: species or system human, MV4-11 + K-562 + COLO205 + SK-N-BE2 + OVCAR-8. The following applies: read-out: apparent Kd, compound concentrations: 100 nM and 1000 nM (sheet 'Samples'), n = 1.

SMILES strings stand for the structures. Read-outs that look alike come from different tables or passages of the source.

With `COc1cc2ncn(-c3cc(OCC4CCCO4)c(C(N)=O)s3)c2cc1OC` (stereo not drawn) [GSK204607A], where the note is “CATDS: 0.33403432138317102”, the potency estimated from few doses is 838 nM.

Turning to `COc1ccc2ncn(-c3cc(O[C@H](C)c4ccccc4C(F)(F)F)c(C(N)=O)s3)c2c1` [GSK317315A], the potency estimated from few doses (CATDS: 0.88975940081611404) is 128 nM.

Regarding `COc1cccc(C2=C(N(C)c3ccccc3)C(=O)NC2=O)c1` [SB-334865], the potency estimated from few doses (CATDS: 1) was 1420 nM.

The values are drawn from article PMC11062922 (Nature Chemical Biology, 2023).
